The list is not random: actives were taken first. Their share in the collection is about 7.3%.
Rab9 promoter act – Rab9 promoter activation | Potency, µM (titrated, usually from 9.22 µM), hits mostly activators | Huh7 Rab9 promoter-luciferase reporter, luminescence, 24 h | 320,000 tested, 2.8% active; note: nearly all actives have a fitted effect of over 60% in size
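Steps: seed 1500 Huh7 Rab9-luc cells per well, rest 2 h at 37 °C; add compound in DMSO; incubate 24 h; add luciferase reagent, 10 min ambient; read luminescence.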
FLuc counter – counter-screen for miR-21 project: firefly luciferase inhibitors or activators | P08659 | 360,000 tested, 6.9% active | purified FLuc, Km substrates, luminescence inhibition | AID 588342 | Potency, µM (titrated, usually from 57.5 µM), most hits filed as inhibitors; note: nearly all actives have a fitted effect of over 55% in size
Target sequence (P08659 whole entry, looked up): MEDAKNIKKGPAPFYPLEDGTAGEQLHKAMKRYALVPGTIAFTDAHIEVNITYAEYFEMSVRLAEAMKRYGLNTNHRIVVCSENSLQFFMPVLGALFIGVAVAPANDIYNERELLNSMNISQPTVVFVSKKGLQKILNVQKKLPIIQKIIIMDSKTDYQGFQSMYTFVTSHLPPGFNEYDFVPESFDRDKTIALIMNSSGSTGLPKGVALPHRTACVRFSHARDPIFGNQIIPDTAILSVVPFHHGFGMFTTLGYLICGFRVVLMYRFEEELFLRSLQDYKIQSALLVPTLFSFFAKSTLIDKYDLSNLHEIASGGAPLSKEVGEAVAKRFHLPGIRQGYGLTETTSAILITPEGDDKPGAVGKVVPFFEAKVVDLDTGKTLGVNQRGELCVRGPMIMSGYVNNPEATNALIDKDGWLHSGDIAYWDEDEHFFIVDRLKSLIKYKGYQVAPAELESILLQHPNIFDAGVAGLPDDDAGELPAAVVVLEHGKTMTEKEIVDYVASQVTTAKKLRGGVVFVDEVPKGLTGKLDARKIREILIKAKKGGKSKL
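Biochemical qHTS of compounds, final roughly 60 µM downward over six points, against 10 nM purified firefly luciferase using Km concentrations of substrates (10 uM D-luciferin, 10 uM ATP) in Tris acetate pH 7.5 buffer; luminescence output.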
SMN2 splice enh – enhancers of SMN2 splice variant expression. HEK293 SMN2-luciferase splicing reporter, luminescence, 30-36 h. 210,000 tested, 2.8% active. Potency, µM (highest dose often 46.1 µM), hits mostly activators; note: nearly all actives have a fitted effect of over 55% in size
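HEK293 cells carry an SMN2 […]–luciferase reporter in which exon 7 inclusion puts luciferase in frame. Cells were plated 10-12 h before compound addition, then incubated 30-36 h at 37C. ONE-Glo luminescence was read; sodium butyrate at 4.5 mM final served as control.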
ELG1 genotoxic – genotoxicity induction in ELG1-luciferase HEK293T cells | Potency, µM (titrated, usually from 46 µM), most hits filed as activators | HEK293T ELG1-luciferase reporter, luminescence, 16 h | 330,000 tested, 1.3% active; note: nearly all actives have a fitted effect of over 60% in size
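Luminescence read-out: rising ELG1-luciferase signal, reflecting elevated ELG1 protein under genetic stress, flags genotoxic compounds. Cells were treated for 16 hr at 37 °C before ONE-Glo detection.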
uPA surface inh – inhibitors of cell surface uPA generation | 330,000 tested, 0.31% active | AID 540303 | Potency, µM (doses to about 38.3 µM), most hits filed as inhibitors | cell surface uPA generation assay, qHTS; active = well fitted inhibition curve with a large enough effect; inconclusive = small, poorly fitted or top-dose-only effect; inactive = no such curve, though single readings can be large or run the other way; tested in mouse RAW 264.7 cells; note: nearly all actives have a fitted effect of over 55% in size
NPC1 promoter act – activates the NPC1 promoter | Huh7 NPC1 promoter luciferase reporter, 24 h | Potency, µM (top dose mostly 9.22 µM), usual class: activators | 320,000 tested, 2.4% active | AID 485313; note: nearly all actives have a fitted effect of over 60% in size
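Huh7 reporter cells (NPC1 promoter driving luciferase) are dosed with compound for 24 h at 37 °C, 5% CO2; luciferase detection reagent is then added and luminescence measured after 10 min at ambient temperature.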
Each line names hits and unclear results; the compound was inactive in the other large screens. Unless noted, calls come from the whole dose curve; as a rule, active = well fitted curve in the direction sought with a large enough effect; inconclusive = small, poorly fitted or top-dose-only effect, or another doubt; inactive = no such curve, though single readings can be large; an effect the other way counts as inactive or inconclusive.

CC(C)(C)c1ccc(C(=O)Nc2ccc(S(=O)(=O)Nc3cnc4ccccc4n3)cc2)cc1	FLuc counter 13µM (no result: SMN2 splice enh)
CCN1CCN(c2ccc(S(=O)(=O)N3CCOCC3)cc2NC(=O)C2CCC(C(C)(C)C)CC2)CC1 (configuration not stated)	uPA surface inh 4.5µM (no result: Rab9 promoter act, FLuc counter, SMN2 splice enh, ELG1 genotoxic, NPC1 promoter act)
COc1ccc(/C=C2\N=C(C)OC2=O)cc1OC(C)=O	none (no result: SMN2 splice enh)
Cc1c(C(=O)NCc2cccnc2)sc2nc(-c3ccc(F)cc3)cn12	FLuc counter 19µM, ELG1 genotoxic inconclusive, uPA surface inh inconclusive
COc1ccc(OC)c(NC(=O)c2ccc(OCC(=O)N3CCOCC3)c(OC)c2)c1	none (no result: SMN2 splice enh)
CCCC(=O)N1CCN(c2nc3ccc(CC)cc3s2)CC1	Rab9 promoter act inconclusive, FLuc counter 13µM, NPC1 promoter act inconclusive (no result: SMN2 splice enh)
O=C(NCc1cccc(Cl)c1)C1CCCN(c2nn3cc(-c4ccc(F)cc4)nc3s2)C1 (configuration not stated)	FLuc counter 9.53µM (no result: Rab9 promoter act, SMN2 splice enh, ELG1 genotoxic, uPA surface inh, NPC1 promoter act)
Cc1cccc(Nc2nc3ccccc3s2)c1C	Rab9 promoter act 2.5µM, FLuc counter 2.4µM, SMN2 splice enh 10µM, ELG1 genotoxic 6.5µM, NPC1 promoter act 3.2µM
O=C(CSc1nnc2ccccn12)N1CCc2ccccc21	Rab9 promoter act 3.16µM, FLuc counter 13.5µM, SMN2 splice enh 12.6µM, ELG1 genotoxic inconclusive, NPC1 promoter act 2.82µM
c1ccc(-c2csc(-c3cccnc3)n2)cc1	Rab9 promoter act inconclusive, FLuc counter 19µM (no result: SMN2 splice enh)
C=CCSc1cc(C)nc2c(-c3ccccc3)c(C)nn12	FLuc counter 12µM (no result: SMN2 splice enh)
O=C(Nc1ccc2c(c1)OCCO2)c1ccc(NC(=O)C2CCCO2)cc1 (configuration not stated)	FLuc counter 12µM
COc1ccc(CCn2c3c(c(=O)[nH]c2=O)C(NC(=O)c2ccccc2F)(C(F)(F)F)C(=O)N3)cc1OC (configuration not stated)	none (no result: Rab9 promoter act, ELG1 genotoxic, uPA surface inh, NPC1 promoter act)
NC(=O)[C@@H]1CC2(CC(c3cccc(NC(=O)COc4ccc(Cl)cc4)c3)=NO2)CN1C(=O)COc1ccc(Cl)cc1 (some centres not stated)	FLuc counter 12µM, uPA surface inh inconclusive (no result: SMN2 splice enh)
CCOc1nc(-c2ccccc2)ccc1-c1noc(-c2ccco2)n1	none
COc1ccc(-c2[nH]ncc2CN2CCCO2)cc1F	none (no result: SMN2 splice enh)
Cc1c(Cl)cccc1NC(=O)CSc1nc(=O)n(Cc2ccccn2)c2c1CCC2	none (no result: Rab9 promoter act, SMN2 splice enh, ELG1 genotoxic, uPA surface inh, NPC1 promoter act)
COC(=O)c1ccc(OC(=O)c2cccs2)cc1	FLuc counter 24µM
CC1CCC(NC(=O)c2ccc(NS(=O)(=O)c3ccc4[nH]c(=O)[nH]c4c3)cc2)CC1 (configuration not stated)	Rab9 promoter act inconclusive, FLuc counter inconclusive, ELG1 genotoxic 18µM, NPC1 promoter act inconclusive (no result: SMN2 splice enh)
Brc1ccccc1OCCCOc1cccc2cccnc12	Rab9 promoter act 4µM, FLuc counter 11µM, ELG1 genotoxic inconclusive, NPC1 promoter act inconclusive (no result: SMN2 splice enh)
O=C(Nc1cccc(Cl)c1)Nc1sccc1-c1nc2ccccc2s1	FLuc counter 13µM (no result: SMN2 splice enh)
O=C(Nc1cccnc1Cl)c1ccc2c(Cl)c3c(nc2c1)CCC3	Rab9 promoter act 0.71µM, FLuc counter 0.85µM, SMN2 splice enh inconclusive, ELG1 genotoxic 2.3µM, NPC1 promoter act 1µM
c1ccc(-c2nnc3sc(-c4csc5c4CCCC5)nn23)cc1	FLuc counter 15µM, SMN2 splice enh inconclusive
CC(C)(C)C(=O)N1CCN(c2nc3ccc(Br)cc3s2)CC1	Rab9 promoter act inconclusive, FLuc counter inconclusive, NPC1 promoter act inconclusive (no result: SMN2 splice enh)
CC(C)(C)c1cc(N2CCOCC2)n2ncc(-c3ccc(Cl)cc3)c2n1	FLuc counter inconclusive (no result: SMN2 splice enh)
CC(C)(C)C(=O)N1CCN(c2nc3ccc(Cl)cc3s2)CC1	Rab9 promoter act inconclusive, FLuc counter 11µM, ELG1 genotoxic inconclusive, NPC1 promoter act 2µM (no result: SMN2 splice enh)
CCOc1ccc(NC(=O)CSc2ncc(-c3ccc(F)cc3)n2Cc2ccco2)cc1	none (no result: SMN2 splice enh)
Cc1nc(-c2ccccc2)nc2sc(C(=O)c3ccc(F)cc3)c(N)c12	none (no result: SMN2 splice enh)
Cc1cc(NC(=O)COC(=O)[C@H](Cc2c[nH]c3ccccc23)NC(=O)c2ccc(F)cc2)no1	FLuc counter 17µM
C/C(=N\OC(=O)c1c(-c2c(F)cccc2Cl)noc1C)c1nccs1	none (no result: SMN2 splice enh)
COc1cc2oc3ccccc3c(=O)c2cc1OC	FLuc counter inconclusive, ELG1 genotoxic inconclusive, uPA surface inh inconclusive, NPC1 promoter act inconclusive (no result: SMN2 splice enh)
COc1ccc2c(c1OC)C(=O)N1N=C(c3ccc(Br)cc3)CC21 (configuration not stated)	FLuc counter 24µM
NC(=O)c1c(NC(=O)c2ccccc2Cl)sc2c1CCC2	Rab9 promoter act inconclusive, FLuc counter 15µM, ELG1 genotoxic inconclusive, NPC1 promoter act inconclusive (no result: SMN2 splice enh)
O=C(N/N=C/C=C\c1ccccc1)c1cnccn1	FLuc counter inconclusive
Cc1cc(C)n2nc(Nc3ccccc3)cc2n1	FLuc counter 17µM
